# Results as given in PubChem BioAssay AID652023 (National Center for Advancing Translational Sciences (NCATS), 2013).
# The list shows a part of the results. Records with an inconclusive call do not appear. Calls of active or inactive are those of the source. Calls follow the shape of the dose curve; as a rule, active = well fitted inhibition curve with a large enough effect; inconclusive = small, poorly fitted or top-dose-only effect; inactive = flat fitted curve, though single readings scatter.
# Target: Thioredoxin reductase 1, cytoplasmic (Rattus norvegicus) (UniProt O89049)
# Experiment: qHTS Assay for Inhibitors of Mammalian Selenoprotein Thioredoxin Reductase 1 (TrxR1): Hit Validation in Primary Screen
# Settings: recombinant TrxR1, NADPH fluorescence consumption, selenite substrate
# Text: The selenoprotein thioredoxin reductase (TrxR; EC 1.8.1.9) is a FAD containing homodimeric pyridine nucleotide-disulfide oxidoreductase with many cellular roles. Together with NADPH and its prime substrate thioredoxin (Trx), the enzyme forms the core of the Trx system. The mammalian Trx system exerts a wide spectrum of functions including redox regulation, antioxidant defense, regulation of transcription factors as well as support of cell growth and replication. Many of these functions involve the reduction of Trx, which may subsequently reduce a number of different substrates including ribonucleotide reductase, peroxiredoxins or NFkB. […]
# Assay protocol: 2 uL of reagents (buffer in column 4 as negative control and 90 nM rTrxR1 in columns 1-3 and 5-48) were dispensed into Greiner black solid-bottom 1,536-well assay plates, followed by 1 uL of NADPH (400 uM final concentration) to each well. […] The plate was immediately transferred to a ViewLux high-throughput CCD imager (PerkinElmer), wherein kinetic measurements of NADPH fluorescence (Ex 340 nm, Em 450 nm) were acquired (8 minute kinetic read). Read 1 was utilized to assess the capacity of a compound to serve as an rTrxR1 substrate, i.e. a decrease in NADPH fluorescence compared to the no-compound background is an indication of a substrate behavior for that particular compound. […]
# Chain of Thioredoxin reductase 1, cytoplasmic (Rattus norvegicus) (O89049 whole entry, looked up): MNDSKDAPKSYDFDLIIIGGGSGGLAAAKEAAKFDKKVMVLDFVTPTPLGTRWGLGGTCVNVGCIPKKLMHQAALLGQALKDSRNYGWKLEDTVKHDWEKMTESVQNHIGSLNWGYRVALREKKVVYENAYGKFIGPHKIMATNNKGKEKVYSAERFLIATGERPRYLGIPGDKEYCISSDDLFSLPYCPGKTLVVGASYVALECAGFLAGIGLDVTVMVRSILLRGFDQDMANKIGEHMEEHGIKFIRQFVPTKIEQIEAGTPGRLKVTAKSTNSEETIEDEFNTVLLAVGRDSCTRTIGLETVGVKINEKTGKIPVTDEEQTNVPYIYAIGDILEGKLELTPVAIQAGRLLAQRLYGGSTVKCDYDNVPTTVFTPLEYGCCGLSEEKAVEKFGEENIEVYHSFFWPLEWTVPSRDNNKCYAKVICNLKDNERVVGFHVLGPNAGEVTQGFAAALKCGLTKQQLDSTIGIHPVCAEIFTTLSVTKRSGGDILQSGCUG
compound,measurement,value
CC1CCN(C(=O)c2ccc(S(=O)(=O)Cc3cc(F)ccc3F)c([N+](=O)[O-])c2)CC1,Potency,2380 nM (active)
